Screens: PubChem, several laboratories
The list is not random: actives were taken first. Their share in the collection is about 3.7%.
BoNT A protease – BoNT/A light chain protease inhibitors, primary screen, biochemical, flow cytometry, MLPCN library | Botulinum neurotoxin type A light chain protease (Clostridium botulinum A str. ATCC 3502) | multiplex microsphere protease substrate cleavage | inhibition, % at 10 µM | actives 0.17% (n = 360,000); note: plate controls were buffer without enzyme for full effect and enzyme alone for no effect
Anthrax LF inh2 – Bacillus anthracis LF protease inhibitors, primary screen, biochemical, multiplex microsphere, MLPCN library; Lethal factor (Bacillus anthracis), P15917; multiplex microsphere protease cleavage assay; inhibition, % at 10 µM; actives 0.12% (n = 360,000); AID 588501, 2011; note: plate controls were buffer without enzyme for full effect and enzyme alone for no effect
Bead autofluor – flagged as autofluorescent in microsphere protease counterscreen | compound autofluorescence counterscreen, microsphere flow cytometry; hits give high values | fluorescence intensity (concentration not given with the values) | actives 3.1% (n = 360,000) | AID 624483; in the data active = fluorescence intensity above about 16000; inconclusive = no clear call, values can overlap the other calls
MazEF act – activators of E. coli MazEF toxin-antitoxin RNase, primary screen, biochemical, fluorescence, uHTS. AID 504720, 2011. FAM/BHQ RNA-DNA oligo cleavage fluorescence, 5 h. actives 0.32% (n = 350,000). activation, % at 20 µM. Endoribonuclease toxin MazF (Escherichia coli (strain K12)), P0AE70; in the data active = activation above about 50%
Target sequence (P0AE70 whole entry, looked up): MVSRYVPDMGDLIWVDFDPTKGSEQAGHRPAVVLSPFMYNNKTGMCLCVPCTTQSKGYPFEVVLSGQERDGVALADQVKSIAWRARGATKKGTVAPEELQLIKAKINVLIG
BoNT-F LC inh – BoNT/F light chain protease inhibitors, primary screen, biochemical, flow cytometry, MLPCN library. Botulinum neurotoxin type F light chain protease (Clostridium botulinum). Multiplex microsphere protease cleavage assay. inhibition, % at 10 µM. actives 0.22% (n = 360,000). AID 588497, 2011; in the data active = inhibition above about 35%, passing the limit was not always enough; inconclusive = no clear call, values can overlap the other calls; note: plate controls were buffer without enzyme for full effect and enzyme alone for no effect
* hit, by the source's call; u = inconclusive; x = no result shown. Cut-off read from the data, not from the text of the source, unless noted: active = inhibition above about 30%; inconclusive = no clear call, values can overlap the other calls; inactive = below that.

SMILES	BoNT A protease	Anthrax LF inh2	Bead autofluor	MazEF act	BoNT-F LC inh
CCC(C)NC(=O)c1ccc(COc2ccccc2Cl)cc1 (stereo not drawn)	-7	1	21804*	-9	-10
CCc1nc2c(OCCn3cccc3)cccn2c1N(C=O)Cc1ccccc1	-1	0	4151	x	-12
CCNS(=O)(=O)c1ccc(NC(=O)Cn2nc(C(F)(F)F)cc2C)cc1	0	0	2854	4	-6
Cc1ccc(S(=O)(=O)N(CC(=O)N/N=C/c2ccco2)Cc2ccccc2)cc1	u	-4	22458*	-3	2
CCNC(=O)C1(C)CCCN(Cc2ccc(Oc3ccccc3)cc2)C1 (stereo not drawn)	0	-2	4015	x	0
CCN1C(=O)/C(=C\N2CCN(C)CC2)SC1=S	0	4	3291	-5	-3
CCOC(=O)Nc1cccc(Cl)c1C	0	1	4245	2	-1
Cc1cccc(CN(C)CCc2ccccn2)c1	-2	1	16809*	5	-5
CCN1CCN(c2cc(C)c3cc(NC(=O)c4ccc(C)c(C)c4)ccc3n2)CC1	-2	-12	3831	59*	-12
CCOC(=O)c1sc(=S)n(-c2cc(F)ccc2F)c1N	-1	-3	24008*	5	-5
O=S(=O)(NCCOc1ccccc1)c1ccc2ccccc2c1	u	2	19154*	0	3
O=C(CSc1nc2cc(Cl)ccc2o1)NCCc1ccccc1	-1	0	19890*	-4	-4
CCN1CCN(C(=O)c2ccccc2N(Cc2ccccc2)S(C)(=O)=O)CC1	2	0	21470*	0	1
CC(C)(C)S(=O)N1Cc2cc(CO)cc(CCO)c2[C@H]1CCO (stereo partly drawn)	0	-1	3655	-7	-2
C=CCN1C(=O)CS/C1=N/c1nccs1	-6	-2	21993*	3	-6
COc1ccc(CCN2C(=O)CCC2(C)c2nnnn2Cc2ccccc2)cc1OC (stereo not drawn)	-1	-1	4228	x	-10
O=C(CN1CCCCC1)Nc1cccc(Cl)c1	0	0	4052	8	0
Cc1cnc(C(=O)N2CCN(S(=O)(=O)c3ccc4ccccc4c3)CC2)cn1	0	0	20208*	6	1
CC(C)(C)NC(=S)NCc1cccnc1	-2	-2	23776*	-5	-2
COc1ccccc1-c1cccc(-c2nc(C(=O)N3CCCCC3)cc3c2[C@@H](CCO)N(S(=O)C(C)(C)C)C3)c1 (stereo partly drawn)	-1	2	5341	x	-8
O=C(COC(=O)C1CCN(S(=O)(=O)c2cccs2)CC1)c1cc2ccccc2o1	1	-9	3568	60*	5
Cc1ccc(S(=O)(=O)O)c(C)c1N1CCCC1=O	-3	2	20761*	4	-6
COC(=O)Nc1nc(C)c(C(=O)c2ccccc2)s1	0	-14	3362	5	3
COc1ccccc1CN=c1c([N+](=O)[O-])nn(-c2ccc3c(c2)OCCO3)n1O	0	1	2792	11	-8
CCc1cc(C(=O)OC)c(NC(=O)CC2NCCNC2=O)s1 (stereo not drawn)	u	0	21532*	5	0
SMILES	BoNT A protease	Anthrax LF inh2	Bead autofluor	MazEF act	BoNT-F LC inh
CN(C)CCCN1C(=O)c2oc3ccccc3c(=O)c2C1c1cccs1 (stereo not drawn)	8	-9	18317*	2	7
C[C@@H]1CNC(=O)c2c(C(=O)Nc3ccc(CNC(=O)OC(C)(C)C)cc3)ncn21	0	-5	3464	12	-4
Cc1nnc(Cc2ccco2)c2n[nH]c(C)c12	-1	-6	3004	8	-6
Cc1cc(NC(=O)c2c(F)cccc2Cl)n(-c2nc3ccccc3[nH]2)n1	0	0	2956	-6	-4
CC(=O)Nc1cccc(C(=O)N/N=C/c2cccc(C)n2)c1	2	-3	3846	6	46*
CN(CC(=O)Nc1ccccc1C(=O)N1CCCC1)S(=O)(=O)c1ccc(Br)cc1	-2	0	24180*	-3	-3
O=c1[nH]c(C2CCCN(S(=O)(=O)c3ccc(F)cc3)C2)nc2c1nnn2Cc1ccccc1 (stereo not drawn)	2	0	21368*	0	4
CS(=O)(=O)Nc1cccc(C2=NN(S(=O)(=O)c3ccccc3)C(c3ccco3)C2)c1 (stereo not drawn)	-1	-1	2700	-2	-7
C=CCN(c1ccccc1OC)S(=O)(=O)c1cccc(C(=O)Nc2nnc(C3CC3)s2)c1	x	x	x	1	x
COc1ccc(OCC(O)CNCCOc2ccccc2OC)c(C(C)(C)C)c1 (stereo not drawn)	-3	4	3648	4	-25
COC(=O)c1sc(NC(=O)c2cc(-c3ccccc3)nc3ccccc23)c(C#N)c1C	0	0	2786	-8	0
O=c1c2ccccc2sn1-c1cccc(Cl)c1	3	-1	3643	-18	1
COc1cccc(OC)c1C(=O)NC(=S)Nc1cccc(NC(=O)c2ccco2)c1	-1	-2	4153	75*	-12
O=C(O)CCC(=O)Nc1cccc(C(=O)c2ccccc2)c1	0	-9	4945	3	0
O=C(CN1CCCCCC1)Nc1cccc(Br)c1	-2	0	20288*	-10	-1
NC(=O)CSc1nnc(COc2ccccc2)n1N	2	-4	u	10	6
COC(=O)c1sccc1NC(=O)c1ccccc1Br	-1	1	4644	3	-15
O=C(CCC(=O)OCC(=O)c1ccc(Br)cc1)Nc1ccc(Br)c2cccnc12	3	-8	18928*	-7	3
CCN(CC)S(=O)(=O)c1cc(NC(=O)C(=O)c2c(-c3ccccc3)cc3ccccn23)ccc1C	-4	-3	25900*	8	-10
O=C(NC1CCCCC1)C(c1ccc(O)cc1)N(CC1CCCO1)C(=O)C1COc2ccccc2O1 (stereo not drawn)	0	0	20282*	3	0
CCOC(=O)c1ccc(NC(=O)NCc2cccnc2)cc1	0	0	5455	-1	12
Cc1ccccc1-c1nc(CN2CCC(C(=O)NC3CCCCC3)CC2)c(C)o1	0	-1	5193	9	5
Cc1ccc(N(C(C)C(=O)N2CCCCC2)S(C)(=O)=O)cc1C (stereo not drawn)	2	2	22154*	6	4
CCOC(=O)C(=O)NC(C)c1ccccc1 (stereo not drawn)	-2	1	4953	-7	-6
Cc1cc(C)nc(SC(C)C(=O)Nc2ccc(S(N)(=O)=O)cc2)n1 (stereo not drawn)	u	1	21604*	2	2
